The values below come from PMC3919609, “Deep sequencing of large library selections allows computational discovery of diverse sets of zinc fingers that bind common targets”.

Assay in all cases: Zn; 100 nM beta-estradiol; yeast GFP reporter, 12 h induction, 3 biological replicates
Holding throughout (conditions): tags: estrogen receptor LBD - VP16 fusion (left out); vector residues GT and GS kept at the ends; dsDNA, one strand shown

Assay [1] deals with RA three-finger array, finger 2 TSYNLTR (synthetic construct (mouse Zif268 …, UniProt P08046 333-418, E352N;T354R;R355A;R377T;D379Y;H380N;T383R;D407A;E408N;R409L;K410V)).
For assay [2], the target named is RA three-finger array, finger 2 RADNLTE (synthetic construct (mouse Zif268 …, UniProt P08046 333-418, E352N;T354R;R355A;S378A;H380N;T383E;D407A;E408N;R409L;K410V)).
Assay [3] addresses RA three-finger array, finger 2 RSDNLTR (synthetic construct (mouse Zif268 …, UniProt P08046 333-418, E352N;T354R;R355A;H380N;T383R;D407A;E408N;R409L;K410V)).
In assay [4] the target is RA three-finger array, finger 2 QSGNLTE (synthetic construct (mouse Zif268 …, UniProt P08046 333-418, E352N;T354R;R355A;R377Q;D379G;H380N;T383E;D407A;E408N;R409L;K410V)).
Assay [5] has as its target RA three-finger array, finger 2 DSSNLRS (synthetic construct (mouse Zif268 …, UniProt P08046 333-418, E352N;T354R;R355A;R377D;D379S;H380N;T382R;T383S;D407A;E408N;R409L;K410V)).
The target in assay [6] is RA three-finger array, finger 2 HSSNLTH (synthetic construct (mouse Zif268 …, UniProt P08046 333-418, E352N;T354R;R355A;R377H;D379S;H380N;T383H;D407A;E408N;R409L;K410V)).

On to GAGCAGAAG, for which the binding signal in assay [1] is 0.098 mean GFP / mean GFP of Zif268 on its consensus site; in assay [2] it was 0.267 ± 0.016 mean GFP / mean GFP of Zif268 on its consensus site.

GAGGAGAAG: the binding signal in assay [1] is 0.873 ± 0.063 mean GFP / mean GFP of Zif268 on its consensus site; in assay [3], 0.986 ± 0.121 mean GFP / mean GFP of Zif268 on its consensus site.

Consider GAGCAAAAG, for which the binding signal in assay [4] was 0.251 ± 0.044 mean GFP / mean GFP of Zif268 on its consensus site.

Turning to GAGCACAAG, the binding signal is 0.498 ± 0.055 mean GFP / mean GFP of Zif268 on its consensus site in assay [5] and 0.472 ± 0.086 mean GFP / mean GFP of Zif268 on its consensus site in assay [6].
